# The whole screen tested about 66,000 compounds, of which about 960 (1.5%) showed an effect of 50% or more. The entries come from a sample that favours strong results as a whole.
# System: Trypanosoma brucei
# Assay: Trypanosoma brucei 72 hour study
# Type: functional, organism-based
# Set-up: scale not given: in the data most compounds retested in dose-response had high values
smiles,measurement,setting,value
O=C(C1CCCN(C2CCOCC2)C1)N1Cc2ccccc2C1 (stereo not drawn),Percent Effect,"30 µM, 30.03 µM",-36.54%
CC(C)(C)C(O)CN1CCN(CC(=O)NCC(F)(F)F)CC1 (stereo not drawn),Percent Effect,"30 µM, 30.03 µM",-50.05%
O=C(CN1CCSC2(CCCCC2)C1)NCC(F)(F)F,Percent Effect,"30.3 µM, […]",27.46%
O=C(CN1CCC2(CCCCC2)C1)NCC(F)(F)F,Percent Effect,"30.3 µM, […]",100.3%
CCNC(=O)[C@@H]1C[C@H](N)CN1C(=O)c1c[nH]c2ccccc12,Percent Effect,"30.3 µM, […]",-39.66%
Cc1cc2c(cc1Cl)C=CC1(CCN(CC(=O)N3CCOCC3)CC1)O2,Percent Effect,"30.3 µM, […]",-3.407%
CCN(CC)C(=O)CN1CCC2(C=Cc3cc(Cl)c(C)cc3O2)CC1,Percent Effect,"30.3 µM, […]",99.22%
Cc1cc2c(cc1Cl)C=CC1(CCN(CC(=O)N3CCCC3)CC1)O2,Percent Effect,"30.3 µM, […]",-16.81%
CNC(=O)N1C[C@H]2C[C@H](C(=O)NCc3cccnc3)[C@@H](C1)O2.O=C(O)C(F)(F)F,Percent Effect,"30 µM, 30.03 µM",41.37%
Cc1noc(C)c1C(=O)N1CCC(c2[nH]ncc2S(C)(=O)=O)C1 (stereo not drawn),Percent Effect,"30.3 µM, […]",-19.64%
CN(CC1CCOCC1)C(C(=O)O)c1cccc(F)c1F (stereo not drawn),Percent Effect,"30 µM, 30.03 µM",-18.13%
c1ccc(OCCCN2CCN(c3ccc4nncn4n3)CC2)cc1,Percent Effect,"30 µM, 30.03 µM",53.47%
FC(F)(F)COCCN1CCN(c2ccc3nncn3n2)CC1,Percent Effect,"30 µM, 30.03 µM",29.6%
c1ccc(CCN2CCN(c3ccc4nncn4n3)CC2)nc1,Percent Effect,"30 µM, 30.03 µM",14.18%
c1ccc(CCN2CCN(c3ccc4nncn4n3)CC2)cc1,Percent Effect,10 µM,-2.806%
c1ccc(CCCN2CCN(c3ccc4nncn4n3)CC2)cc1,Percent Effect,10 µM,-24.8%
Clc1ccccc1CCN1CCN(c2ccc3nncn3n2)CC1,Percent Effect,10 µM,55.98%
COCCN1CCC2(CC1)CC(NC(=O)CN(C)C)c1ccccc1O2.O=C(O)C(F)(F)F.O=C(O)C(F)(F)F (stereo not drawn),Percent Effect,"30.3 µM, […]",-3.899%
CNC(=O)[C@H]1C[C@@H]2CN(C(=O)c3ccncc3)C[C@@H]2N1S(C)(=O)=O.O=C(O)C(F)(F)F,Percent Effect,"30.3 µM, […]",-12.29%
Cc1cnc(N2CCc3cc(C(=O)O)c(N(C)C)nc3CC2)nc1.O=C(O)C(F)(F)F,Percent Effect,"30.3 µM, […]",-16.6%
O=C(NCC1CCN(CCc2ccccc2)C1)c1cc(Cl)c[nH]1 (stereo not drawn),Percent Effect,"30 µM, 30.03 µM",-9.095%
COC(=O)c1ccc(N2CCN(C(=O)C3CC3)C(C)C2)cc1 (stereo not drawn),Percent Effect,"30 µM, 30.03 µM",-2.442%
CCC(=O)N1CCN(c2ccc(C(=O)OC)cc2)CC1C (stereo not drawn),Percent Effect,"30 µM, 30.03 µM",6.915%
COC(=O)c1ccc(N2CCN(C(=O)c3ccncc3)C(C)C2)cc1 (stereo not drawn),Percent Effect,"30 µM, 30.03 µM",41.83%
COC(=O)c1ccc(N2CCN(C(=O)c3cc(C)no3)C(C)C2)cc1 (stereo not drawn),Percent Effect,"30.3 µM, […]",29.28%
COC(=O)c1ccc(N2CCN(C(=O)C3CCC3)C(C)C2)cc1 (stereo not drawn),Percent Effect,"30 µM, 30.03 µM",50.56%
COC(=O)c1ccc(N2CCN(C(=O)c3ccco3)C(C)C2)cc1 (stereo not drawn),Percent Effect,"30.3 µM, […]",90.39%
Cl.Nc1nc(Nc2ccccc2)cc(N2CCNCC2)n1,Percent Effect,"30.3 µM, […]",-11.41%
same,Percent Effect,"10 mM, 10 mM as filed; unlikely as a test dose",-70.99%
CN1CCN(C(=O)c2cccn2C)Cc2cccnc21,Percent Effect,"30.3 µM, […]",-5.91%
O=C(c1cccs1)N1CCN(CC2CC2)c2ncccc2C1,Percent Effect,"30 µM, 30.03 µM",-33.24%
Cn1cccc1C(=O)N1CCN(CC2CC2)c2ncccc2C1,Percent Effect,"30 µM, 30.03 µM",57.2%
Cc1nc(C(=O)NS(=O)(=O)c2cccc(C#N)c2)cs1,Percent Effect,"30.3 µM, […]",2.101%
COCC1c2c(cnn2CC2CC2)CCN1Cc1ccc(C)o1.O=C(O)C(F)(F)F.O=C(O)C(F)(F)F (stereo not drawn),Percent Effect,"30.3 µM, […]",-1.349%
O=C(NCCC1Cc2ccccc2C1)N1CCCC(O)C1 (stereo not drawn),Percent Effect,"30.3 µM, […]",-66.43%
CCOC1CCCN(C(=O)c2nn(-c3ccccc3F)cc2O)C1 (stereo not drawn),Percent Effect,"30.3 µM, […]",-12.09%
CCOC1CCN(C(=O)NCCc2ccn(-c3ccccc3)n2)CC1,Percent Effect,10 µM,-34.62%
O=C(NCCc1ccn(-c2ccccc2)n1)N1CCCC(O)C1 (stereo not drawn),Percent Effect,10 µM,103.1%
O=C(NCc1nn(-c2ccccc2)c2c1CCC2)N1CCCC(O)C1 (stereo not drawn),Percent Effect,10 µM,-55.19%
COc1ccccc1CNC(=O)N1CCCC(CO)C1 (stereo not drawn),Percent Effect,"30 µM, 30.03 µM",-45.66%
O=C(NCCc1ccn(-c2ccccc2)n1)N1CCCC(CO)C1 (stereo not drawn),Percent Effect,10 µM,104%
CCOC1CCCN(C(=O)NCCc2ccn(-c3ccccc3)n2)C1 (stereo not drawn),Percent Effect,"30 µM, 30.03 µM",99.66%
O=C(NCC1CCCN(C(=O)NCCc2ccccc2)C1)c1ccco1 (stereo not drawn),Percent Effect,"30.3 µM, […]",15.56%
CSc1ccccc1C(=O)N1C[C@H]2CC[C@@H]1CN(C(=O)N(C)C)C2,Percent Effect,"30 µM, 30.03 µM",-19.87%
O=C(O)C(F)(F)F.O=C([C@H]1CC[C@@H]2[C@@H](CCN2C2CCCC2)O1)N1CCOCC1,Percent Effect,"30.3 µM, […]",3.599%
Cc1ccc(CN2CCC3(CCC3NC(=O)c3ccn(C)c3)CC2)s1.O=C(O)C(F)(F)F (stereo not drawn),Percent Effect,"30 µM, 30.03 µM",-8.436%
COc1c(CNCCNC(=O)c2ccccc2)c(C)nn1C.Cl,Percent Effect,"30.3 µM, […]",-11.06%
CCN(C)S(=O)(=O)NCC(O)c1c(Cl)cccc1Cl (stereo not drawn),Percent Effect,"30 µM, 30.03 µM",-61.52%
CSc1ncc(C(=O)N2CCN(c3ccccc3C)CC2C)cn1 (stereo not drawn),Percent Effect,"30.3 µM, […]",-20.66%
Cc1ccccc1N1CCN(C(=O)c2ccc[nH]2)C(C)C1 (stereo not drawn),Percent Effect,"30 µM, 30.03 µM",53.58%
Cc1ccccc1N1CCN(C(=O)c2cscn2)C(C)C1 (stereo not drawn),Percent Effect,"30.3 µM, […]",-44.71%
CNc1cc(C(=O)NCCC2=CSC3=NCCCN23)ccn1,Percent Effect,"30.3 µM, […]",4.45%
Cc1cc(C)n(CC2CCCCN2C(=O)c2ccc3c(c2)COC3)n1 (stereo not drawn),Percent Effect,10 µM,-3.538%
same,Percent Effect,"30.3 µM, […]",12.9%
O=C(CN1CCC(c2cc(=O)n3c(n2)CCCCC3)C1)N1CCCCC1.O=C(O)CC(O)(CC(=O)O)C(=O)O (stereo not drawn),Percent Effect,"30.3 µM, […]",-90.53%
CC(=O)NC1CC(C)(C)Cc2c1cnn2-c1cccc(F)c1 (stereo not drawn),Percent Effect,"30 µM, 30.03 µM",-59.29%
CCC(Nc1nnnn1-c1ccccc1)C(=O)NC1CCSCC1 (stereo not drawn),Percent Effect,"30 µM, 30.03 µM",-25.42%
CC1(C)Cc2c(cnn2-c2cccc(F)c2)C(NC2CCSCC2)C1 (stereo not drawn),Percent Effect,"30 µM, 30.03 µM",99.5%
CC1(C)Cc2c(cnn2-c2ccccc2)C(NC2CCSCC2)C1 (stereo not drawn),Percent Effect,"30 µM, 30.03 µM",82.22%
Cc1nn(-c2ccccc2)c(C)c1CNC(=O)NC1CC1,Percent Effect,"30 µM, 30.03 µM",-13.2%
CS(=O)(=O)NC(=O)c1nnn(-c2cccc(F)c2)c1C1CC1,Percent Effect,"30.3 µM, […]",-19.55%
O=C(O)C(F)(F)F.O=C(O)C(F)(F)F.c1ccc(CN2CC[C@@H]3O[C@@H](COCC4CCOCC4)CC[C@@H]32)nc1,Percent Effect,"30 µM, 30.03 µM",11.6%
Nc1ccnc(N2C[C@@H]3CC[C@H](C2)N(CC2CCC2)C3=O)n1,Percent Effect,"30 µM, 30.03 µM",-6.843%
COc1ncccc1CN1CC[C@]2(C[C@@H](OCc3ccccn3)CO2)C1.O=C(O)C(F)(F)F.O=C(O)C(F)(F)F.O=C(O)C(F)(F)F,Percent Effect,"30 µM, 30.03 µM",2.267%
CCSc1ccc(C(=O)N2CC[C@](O)(CC)[C@H](O)C2)s1,Percent Effect,"30.3 µM, […]",-1.451%
O=C(c1cccnc1)N1CCC(Oc2cccc(C(F)(F)F)c2)CC1,Percent Effect,"30.3 µM, […]",6.021%
CC1(C)CC(N(Cc2ccccc2)Cc2c[nH]cn2)CC(C)(C)N1.O=C(O)CC(O)(CC(=O)O)C(=O)O,Percent Effect,"30.3 µM, […]",9.903%
CC(C)Oc1cc(N2C[C@@H](C)O[C@@H](C)C2)nc(N)n1,Percent Effect,"30.3 µM, […]",-11.25%
COCC(=O)N1CCCCC1c1nc(N(C)C)ncc1-c1cc(C)no1 (stereo not drawn),Percent Effect,"30.3 µM, […]",-6.324%
CCOC(=O)C1(Cc2ccccc2)CCCN(Cc2nccn2CC)C1 (stereo not drawn),Percent Effect,"30.3 µM, […]",95.74%
O=C(C[C@@H]1COC[C@H]2CN(C(=O)c3cccnc3)C[C@@H]12)N1CCCC1.O=C(O)C(F)(F)F,Percent Effect,"30 µM, 30.03 µM",-25.13%
Cc1cc(N2CCN(C(=O)[C@@H]3C[C@@H]4C=C[C@H]3C4)CC2)nc2ccccc12,Percent Effect,"30.3 µM, […]",18.47%
O=C(Cc1ccc(F)c(F)c1)NC1COc2ccccc2C1=O (stereo not drawn),Percent Effect,"30.3 µM, […]",53.93%
CCOCc1cnc2n1CCN(C(=O)c1ccoc1C)C2C (stereo not drawn),Percent Effect,"30.3 µM, […]",-34.9%
O=C(O)C(F)(F)F.O=C(c1cnccn1)N1CCCC2(CCN(Cc3ccsc3)CC2)C1,Percent Effect,"30.3 µM, […]",-8.407%
Cc1cc(C(=O)N2CC[C@@H](N(C)C)[C@@H]2Cc2ccccc2)no1.O=C(O)C(F)(F)F,Percent Effect,"30.3 µM, […]",3.974%
O=C(O)C(F)(F)F.O=C(O)C(F)(F)F.O=C(c1ccncc1)N1CCC2(CC1)CCN(Cc1ccccn1)C2=O,Percent Effect,"30 µM, 30.03 µM",-9.957%
Cn1ccnc1C(=O)N[C@@H]1CN(CC2CCOCC2)[C@@H]2CCCO[C@@H]21.O=C(O)C(F)(F)F,Percent Effect,"30.3 µM, […]",-79.05%
CSc1nccc(N2CCC3(CCCN(Cc4ccc(F)cc4)C3)C2)n1 (stereo not drawn),Percent Effect,"30.3 µM, […]",100.4%
Cl.OC1CCN(c2cncc(CCC3CCCN3)n2)CC1 (stereo not drawn),Percent Effect,"30.3 µM, […]",-6.285%
CC(C)C1CC(=O)Nc2c1cnn2Cc1ccco1 (stereo not drawn),Percent Effect,"30 µM, 30.03 µM",5.524%
O=C(c1ccncc1)N1CCC(Oc2cccc(C(F)(F)F)c2)CC1,Percent Effect,"30.3 µM, […]",37.18%
OC1(CN2CCC(Oc3cccc(C(F)(F)F)c3)CC2)CCNC1 (stereo not drawn),Percent Effect,"30 µM, 30.03 µM",92%
CN(c1ncc(C(=O)NCc2ccccc2)c(N)n1)C1CCCCC1,Percent Effect,"30.3 µM, […]",91.96%
CN(C)c1ccc(CN(CCCn2ccnc2)Cc2c[nH]cn2)cc1.O=C(O)CC(O)(CC(=O)O)C(=O)O,Percent Effect,"30.3 µM, […]",101.7%
Cc1cccc(CN(Cc2cccnc2)C2CC(C)(C)NC(C)(C)C2)n1.O=C(O)CC(O)(CC(=O)O)C(=O)O,Percent Effect,"30.3 µM, […]",-21.3%
CN(C)C[C@@H]1C[C@@H]2CN(C(=O)c3ccoc3)CC[C@@H]2N1CC1CC1.O=C(O)C(F)(F)F,Percent Effect,"30.3 µM, […]",-22.29%
CN(C)C1COC2(CCN(Cc3nccs3)CC2)C1.O=C(O)C(F)(F)F.O=C(O)C(F)(F)F (stereo not drawn),Percent Effect,"30.3 µM, […]",-5.42%
C=Cc1ccc(CN2CCCC3(CNC(=O)c4ccccc4O3)C2)cc1 (stereo not drawn),Percent Effect,"30.3 µM, […]",79.56%
Cc1cccc(Cc2nc3c([nH]2)CCCNC3=O)c1,Percent Effect,"30 µM, 30.03 µM",-3.182%
Cn1cccc1C(O)CNS(=O)(=O)c1ccccc1Br (stereo not drawn),Percent Effect,"30.3 µM, […]",101.8%
Cc1[nH]nc(CCC(=O)N2CCc3ncnc(NCCO)c3CC2)c1C,Percent Effect,"30 µM, 30.03 µM",-37%
Cc1c(Cl)cccc1S(=O)(=O)NCC(O)c1cccn1C (stereo not drawn),Percent Effect,"30.3 µM, […]",15.12%

# From ChEMBL document CHEMBL3988442, “University of Dundee, Small-Polar-MMV Screening Library” (2021)
